Source: PubChem BioAssay (National Center for Advancing Translational Sciences (NCATS))
Pf growth 48h = P. falciparum growth inhibition at 48 hours (one generation). 5.9% of 310,000 active. AID 504832. Potency, µM (titrated, usually from 28.7 µM), usual class: inhibitors. P. falciparum luciferase growth in erythrocytes, 48 h
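Firefly luciferase activity from engineered P. falciparum reports growth; inhibitors lower the luminescent signal. Cultures contained 2% hematocrit erythrocytes at 0.1% final parasitemia.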
Pf growth 96h = inhibits malaria parasite growth, 96 h. P. falciparum luciferase reporter growth, 96 h. 6.9% of 320,000 active. Potency, µM (series often up to 28.7 µM), actives largely listed as inhibitors
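P. falciparum expressing integrated firefly luciferase, in erythrocytes at 2% hematocrit, 0.05% parasitemia, incubated with compounds 96 h at 37 C, 5% CO2. Growth inhibition read as loss of luminescence; two-generation exposure targets delayed-death apicoplast inhibitors.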
CHX counter = counter-screen for Shiga toxin inhibitors: cycloheximide protein synthesis inhibition; cell reporter, cycloheximide protein synthesis inhibition counterscreen; max response, %; 12% of 300,000 active; in the data active = max response mostly above about 13%, no sharp cut-off; inactive = mostly below about 14%; also: read at 38.3 µM for the half of the compounds with a filed dose
Shiga inhibitor = inhibitors of Shiga toxin in Vero cells | Vero cells, Shiga toxin protein synthesis inhibition reporter | inhibition, % at 38.7 µM | 9.2% of 290,000 active | AID 2315; in the data active = inhibition mostly above about 28%, no sharp cut-off; inactive = mostly below about 43%
Each line names hits and unclear results; the compound was inactive in the other large screens. An excerpt weighted towards active compounds, which were near 21% of everything screened. Unless noted, calls follow the shape of the dose curve; as a rule, active = well fitted inhibition curve with a large enough effect; inconclusive = small, poorly fitted or top-dose-only effect, or another doubt; inactive = no such curve, though single readings can be large or run the other way.

C#CCOCCOCCOCCNc1nc(N2CCN(C(=O)[C@H]([C@@H](C)CC)n3cc([C@@H](N)Cc4ccc(O)cc4)nn3)CC2)nc(N2CCN(C(=O)[C@H](Cc3ccc(O)cc3)n3cc([C@@H](N)CC(C)C)nn3)CC2)n1	Pf growth 48h 4.7µM, Pf growth 96h inconclusive
c1ccc(CSc2nnc(-c3ccco3)o2)cc1	CHX counter 49, Shiga inhibitor 109
O=C(N/N=C/c1ccccn1)c1ccccc1	Pf growth 48h inconclusive, CHX counter 48, Shiga inhibitor 71
COc1ccc2nc(SCC(=O)N3CCN(c4ccc(F)cc4)CC3)c(C#N)cc2c1	Pf growth 48h inconclusive, Pf growth 96h 15µM
CC(CCc1ccccc1)NC(=O)COC(=O)c1ccc(NC(=O)CC#N)cc1 (stereo not drawn)	Pf growth 48h 11.7µM, Pf growth 96h inconclusive
CCCc1cc(=O)c2c(O)ccc(OC)c2o1	Pf growth 48h inconclusive
O=C(Nc1cc(F)ccc1F)N1CCN(c2ccnc3cc(Cl)ccc23)CC1	Pf growth 48h inconclusive, Pf growth 96h inconclusive
Cc1ccc(SCC(=O)NC(=O)NC2CCCC2)c(C)c1	none (no result: CHX counter, Shiga inhibitor)
CCOC(=O)C1=C(C)Nc2ccccc2N/C1=N\S(=O)(=O)c1cc(C(=O)O)ccc1Cl	Pf growth 96h inconclusive (no result: CHX counter, Shiga inhibitor)
COc1ccc(CC(=O)Nc2nc(C)cs2)cc1OC	Pf growth 96h 12µM
CC(=O)c1cccc(NS(=O)(=O)c2cc3c(cc2C)NC(=O)CO3)c1	Pf growth 96h 15µM
Cc1ccccc1NC(=O)c1ccc(Cl)c(NC(=O)c2cccnc2)c1	none
COc1cccc(-c2nc(CS(=O)(=O)CC(=O)NCc3ccccc3OC)c(C)o2)c1	none
Cc1ccccc1C(C)NC(=O)COC(=O)Cn1cc(C(F)(F)F)ccc1=O (stereo not drawn)	none (no result: CHX counter, Shiga inhibitor)
CC(C)CCNC(=O)C(c1ccc(O)cc1)N(Cc1ccco1)C(=O)CCC(=O)Nc1nccs1 (stereo not drawn)	Pf growth 48h inconclusive, Pf growth 96h inconclusive
COc1ccc(-c2ccnc(-c3ccc(O)cc3)n2)cc1	CHX counter 24.5
CC(=O)Nc1ccc(C(=O)OCc2ccc(F)cc2)cc1	Pf growth 48h inconclusive
CC/C(=N\NC(=O)c1csc(C)c1C)c1cccs1	CHX counter 37, Shiga inhibitor 95
CCCN1C(=O)CC(c2ccco2)Sc2ccccc21 (stereo not drawn)	Pf growth 48h inconclusive
COc1ccc(/C=N/Nc2cc(C)nc3c(C)cccc23)cc1	Pf growth 48h inconclusive
Cc1cccc(S(=O)(=O)N(CC(=O)Nc2ccccc2C)Cc2ccco2)c1	Pf growth 96h 12µM (no result: Pf growth 48h)
CCSc1nnc(-c2ccc(OC)cc2)o1	CHX counter 56, Shiga inhibitor 98
COc1ccc(CNC(=S)N/N=C/c2ccc(OC)c(OC)c2)cc1	CHX counter 20.6
Cc1ccc(-c2nn(-c3ccccc3)cc2/C=C(\C#N)c2cccc(C#N)c2)o1	Pf growth 48h 11.7µM (no result: Pf growth 96h)
CC12CCC=CC1C(c1ccc(F)c(/C=C/c3ccccc3)c1)N(Cc1ccccc1)C2=O (stereo not drawn)	none (no result: Pf growth 48h, Pf growth 96h)
Cc1cc(NC(=O)c2ccoc2C)no1	CHX counter 11
O=C1CCC/C1=C/Nc1ccc2c(c1)OCO2	Pf growth 48h inconclusive, CHX counter 42, Shiga inhibitor 95
Nc1cc(Cl)ccc1N1CCCCC1	none
CCOC(=O)c1ccc(-n2c(=O)[nH]c3ccccc3c2=O)cc1	Pf growth 96h inconclusive (no result: Pf growth 48h)
COc1cc(C(c2nnnn2C2CCCC2)N2CCN(C(=O)c3ccco3)CC2)cc(OC)c1OC (stereo not drawn)	none
COc1ccccc1CNC(=O)CN1C(=O)NC(c2ccccc2)(c2ccc(C)c(C)c2)C1=O (stereo not drawn)	Pf growth 48h 9.3µM, Pf growth 96h 9.3µM (no result: CHX counter, Shiga inhibitor)
Cc1ccc(C2=N/C(=C\N(C)C)C(=O)O2)cc1	CHX counter 40, Shiga inhibitor 75 (no result: Pf growth 48h)
COCCN1CN=C(Nc2nc3ccccc3o2)NC1	CHX counter 27
C=CCC1(/C=N/O)CCOC(C)(C)C1 (stereo not drawn)	none
COc1ccc(/C(N)=N/OC(=O)CC2CCCCC2)cc1	CHX counter 47.0, Shiga inhibitor 159.4
Cc1cc2ncn(CC3CC3(Cl)Cl)c2cc1C (stereo not drawn)	none
Cc1cc(C(=O)CN2C(=O)C(=O)N(CC(C)C)C2=O)c(C)n1-c1ccccc1F	CHX counter 16.9
CN(CC(=O)Nc1ccccc1Cl)C(=O)CSc1nncn1C	none (no result: CHX counter, Shiga inhibitor)
CCc1c(C2(O)CCCCC2)[nH]c2ncccc12	Pf growth 96h inconclusive (no result: CHX counter, Shiga inhibitor)
CCOc1ccc(-n2cc(C(=O)c3cc(Cl)ccc3O)cc(C#N)c2=O)cc1	Pf growth 96h inconclusive
CC1(C)CC(O)C(C)(C)N1O (stereo not drawn)	Pf growth 96h 13µM
CCC(C(=O)NC1CCCC1)n1nc(C)n2c(cc3occc32)c1=O (stereo not drawn)	none
COC(=O)c1cn(NC(=O)c2ccc(OC)c(OC)c2)c(=O)c2ccccc12	Pf growth 48h inconclusive, Pf growth 96h 13µM
CCOC(=O)C1=C(C)NC(C)=C(C(=O)OC)C1c1ccco1 (stereo not drawn)	Pf growth 48h inconclusive, Pf growth 96h 13µM
COc1ccc(/C=C2\SC(N)=NC2=O)cc1	Pf growth 96h inconclusive
CN(C)c1cc[n+](CC(=O)c2ccc(-c3ccccc3)cc2)cc1	Pf growth 48h 4.7µM, Pf growth 96h inconclusive
FC(F)OC(Cl)C(F)(F)F (stereo not drawn)	none (no result: CHX counter, Shiga inhibitor)
CC(C)[C@@H](CO)NC(=O)c1ccc2c3n(nc2c1)-c1ccccc1CO3	CHX counter 36.7, Shiga inhibitor 50.0
O=C(c1cccs1)c1cn(CC(=O)N2CCc3ccccc3C2)c2ccccc12	Pf growth 48h inconclusive, CHX counter 48
O=C(NC(N1CCOCC1)C(Cl)(Cl)Cl)c1ccc(Br)cc1 (stereo not drawn)	none
Cc1n[nH]c(=O)n1-c1cccc(C(F)(F)F)c1	none
COCCCN=C1NN=C(c2cc(C)n(Cc3ccccc3Cl)c2C)CS1	Pf growth 48h inconclusive, Pf growth 96h inconclusive, CHX counter 22, Shiga inhibitor 45
COc1ccc(N2CC(C)(C)C2=O)cc1	none
COc1cc(OC)c2c(-c3ccccc3)cc(=O)oc2c1C(CC(=O)N1CCN(c2ccccc2)CC1)c1ccc2c(c1)OCO2 (stereo not drawn)	Pf growth 48h inconclusive, Pf growth 96h inconclusive
Cn1cnnc1SCC(C)(C)NS(=O)(=O)c1ccc(Cl)cc1	Pf growth 96h inconclusive
S=c1[nH]c(-c2ccccc2)cn1-c1ccccc1	Pf growth 96h inconclusive
CCn1c(CNC(=O)COc2ccc(C(C)C)cc2)nnc1SCC(=O)Nc1cc(F)ccc1C	Pf growth 48h inconclusive, Pf growth 96h inconclusive
C=C(C)CN(CC)C(=O)CCc1nnc(CCCc2ccccc2)o1	CHX counter 39, Shiga inhibitor 61
Oc1oc(-c2ccc(Br)cc2)nc1/C=N/c1ccccn1	CHX counter 54, Shiga inhibitor 120
COc1cc(C)c(CN2CCC(n3nccc3NC(=O)C3CCOC3)CC2)cc1C (stereo not drawn)	Pf growth 96h inconclusive
